# In the supplement of paper PMC12282887:
# ± gives the standard deviation of the averaged measurements.
# Tests used:
# Test in all cases: promoter activity interaction Z-score (Lux/OD deviation from empty-vector control); higher = stronger promoter induction by the compound
# [1] = tested on: E. coli BW25113 acrABp lux reporter
# How it was run: (§1)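 Reporter strains of E. coli BW25113 grew at 37°C in 40 µl LB Lennox in 384-well plates. Readings of OD600 and luminescence were taken every 30 min over 12 h, integrated over 0–8 h (wild type) or 1–9 h (deletion strains), and wells below 10% of the median growth value were excluded. Scores are Z-transformed residuals of growth-normalised luminescence from a fit against a control.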
# [2] = tested on: E. coli BW25113 marRABp lux reporter
# How it was run: as §1
# [3] = tested on: E. coli BW25113 micFp lux reporter
# How it was run: as §1
# [4] = tested on: E. coli BW25113 ompFp lux reporter
# How it was run: as §1
# [5] = tested on: E. coli BW25113 robp lux reporter
# How it was run: as §1
# [6] = tested on: E. coli BW25113 soxSp lux reporter
# How it was run: as §1
# [7] = tested on: E. coli BW25113 tolCp lux reporter
# How it was run: as §1
# [8] = 0.048 µg/ml, genetic background: wild type
# [9] = 0.048 µg/ml, genetic background: ΔmarA
# [10] = 0.048 µg/ml, genetic background: Δrob
# [11] = 0.048 µg/ml, genetic background: ΔsoxS
# [12] = 0.1 µg/ml, genetic background: wild type
# [13] = 0.1 µg/ml, genetic background: ΔmarA
# [14] = 0.1 µg/ml, genetic background: Δrob
# [15] = 0.1 µg/ml, genetic background: ΔsoxS
# [16] = 0.19 µg/ml, genetic background: wild type
# [17] = 0.19 µg/ml, genetic background: ΔmarA
# [18] = 0.19 µg/ml, genetic background: Δrob
# [19] = 0.19 µg/ml, genetic background: ΔsoxS
# [20] = 0.38 µg/ml, genetic background: wild type
# [21] = 0.38 µg/ml, genetic background: ΔsoxS
smiles,measurement,setting,value
CCC(C)CCCC(=O)N[C@@H](CCN)C(=O)N[C@H](C(=O)N[C@@H](CCN)C(=O)N[C@H]1CCNC(=O)[C@H]([C@@H](C)O)NC(=O)[C@H](CCN)NC(=O)[C@H](CCN)NC(=O)[C@H](CC(C)C)NC(=O)[C@@H](CC(C)C)NC(=O)[C@H](CCN)NC1=O)[C@@H](C)O (some centres not stated) [Colistin],promoter activity interaction Z-score,[1]; [8],0.00962 ± 0.11
same,promoter activity interaction Z-score,[1]; [9],-0.167 ± 0.31
same,promoter activity interaction Z-score,[1]; [10],0.139 ± 0.096
same,promoter activity interaction Z-score,[1]; [11],0.0289 ± 0.14
same,promoter activity interaction Z-score,[1]; [12],0.308 ± 0.22
same,promoter activity interaction Z-score,[1]; [13],0.524 ± 0.34
same,promoter activity interaction Z-score,[1]; [14],0.0214 ± 0.021
same,promoter activity interaction Z-score,[1]; [15],-0.00861 ± 0.23
same,promoter activity interaction Z-score,[1]; [16],0.246 ± 0.16
same,promoter activity interaction Z-score,[1]; [17],-0.482 ± 0.29
same,promoter activity interaction Z-score,[1]; [18],0.192 ± 0.051
same,promoter activity interaction Z-score,[1]; [19],-0.0737 ± 0.12
same,promoter activity interaction Z-score,[1]; [20],0.607 ± 0.1
same,promoter activity interaction Z-score,[1]; [21],2.31 ± 2.5
same,promoter activity interaction Z-score,[2]; [8],-0.253 ± 0.2
same,promoter activity interaction Z-score,[2]; [9],-0.196 ± 0.055
same,promoter activity interaction Z-score,[2]; [10],0.00109 ± 0.051
same,promoter activity interaction Z-score,[2]; [11],0.178 ± 0.25
same,promoter activity interaction Z-score,[2]; [12],-0.233 ± 0.24
same,promoter activity interaction Z-score,[2]; [13],-0.108 ± 0.097
same,promoter activity interaction Z-score,[2]; [14],-0.0851 ± 0.097
same,promoter activity interaction Z-score,[2]; [15],0.0244 ± 0.049
same,promoter activity interaction Z-score,[2]; [16],-0.154 ± 0.21
same,promoter activity interaction Z-score,[2]; [17],-0.0032 ± 0.049
same,promoter activity interaction Z-score,[2]; [18],0.0892 ± 0.15
same,promoter activity interaction Z-score,[2]; [19],0.023 ± 0.025
same,promoter activity interaction Z-score,[2]; [20],1.21 ± 0.13
same,promoter activity interaction Z-score,[2]; [21],1.22
same,promoter activity interaction Z-score,[3]; [8],-0.359 ± 0.049
same,promoter activity interaction Z-score,[3]; [9],0.0434 ± 0.083
same,promoter activity interaction Z-score,[3]; [10],0.0506 ± 0.077
same,promoter activity interaction Z-score,[3]; [11],-0.14 ± 0.12
same,promoter activity interaction Z-score,[3]; [12],-0.48 ± 0.39
same,promoter activity interaction Z-score,[3]; [13],-0.0509 ± 0.014
same,promoter activity interaction Z-score,[3]; [14],0.0439 ± 0.063
same,promoter activity interaction Z-score,[3]; [15],-0.113 ± 0.06
same,promoter activity interaction Z-score,[3]; [16],-0.562 ± 0.18
same,promoter activity interaction Z-score,[3]; [17],-0.217 ± 0.25
same,promoter activity interaction Z-score,[3]; [18],-0.229 ± 0.24
same,promoter activity interaction Z-score,[3]; [19],-0.514 ± 0.082
same,promoter activity interaction Z-score,[3]; [20],-0.607 ± 0.2
same,promoter activity interaction Z-score,[4]; [8],-0.346 ± 0.26
same,promoter activity interaction Z-score,[4]; [9],-0.0916 ± 0.57
same,promoter activity interaction Z-score,[4]; [10],-0.0368 ± 0.43
same,promoter activity interaction Z-score,[4]; [11],0.093 ± 0.28
same,promoter activity interaction Z-score,[4]; [12],-0.267 ± 0.43
same,promoter activity interaction Z-score,[4]; [13],0.449 ± 0.06
same,promoter activity interaction Z-score,[4]; [14],0.19 ± 0.37
same,promoter activity interaction Z-score,[4]; [15],0.15 ± 0.24
same,promoter activity interaction Z-score,[4]; [16],0.073 ± 0.018
same,promoter activity interaction Z-score,[4]; [17],0.452 ± 0.48
same,promoter activity interaction Z-score,[4]; [18],-0.296 ± 0.74
same,promoter activity interaction Z-score,[4]; [19],-0.0443 ± 0.14
same,promoter activity interaction Z-score,[4]; [20],0.0453 ± 0.83
same,promoter activity interaction Z-score,[4]; [21],1.11
same,promoter activity interaction Z-score,[5]; [8],0.161 ± 0.5
same,promoter activity interaction Z-score,[5]; [9],-0.748 ± 0.18
same,promoter activity interaction Z-score,[5]; [10],0.308 ± 0.074
same,promoter activity interaction Z-score,[5]; [11],0.602 ± 0.38
same,promoter activity interaction Z-score,[5]; [12],0.156 ± 0.63
same,promoter activity interaction Z-score,[5]; [13],-0.00162 ± 0.4
same,promoter activity interaction Z-score,[5]; [14],-0.329 ± 0.5
same,promoter activity interaction Z-score,[5]; [15],1.13 ± 0.73
same,promoter activity interaction Z-score,[5]; [16],0.641 ± 1.4
same,promoter activity interaction Z-score,[5]; [17],-0.0677 ± 0.0062
same,promoter activity interaction Z-score,[5]; [18],-0.869 ± 0.76
same,promoter activity interaction Z-score,[5]; [19],-0.113 ± 0.049
same,promoter activity interaction Z-score,[5]; [20],-1.15 ± 0.17
same,promoter activity interaction Z-score,[5]; [21],-1.35 ± 0.85
same,promoter activity interaction Z-score,[6]; [8],-0.0522 ± 0.2
same,promoter activity interaction Z-score,[6]; [9],0.182 ± 0.078
same,promoter activity interaction Z-score,[6]; [10],0.268 ± 0.048
same,promoter activity interaction Z-score,[6]; [11],0.235 ± 0.097
same,promoter activity interaction Z-score,[6]; [12],-0.219 ± 0.34
same,promoter activity interaction Z-score,[6]; [13],0.306 ± 0.074
same,promoter activity interaction Z-score,[6]; [14],0.144 ± 0.06
same,promoter activity interaction Z-score,[6]; [15],0.368 ± 0.28
same,promoter activity interaction Z-score,[6]; [16],-0.09 ± 0.072
same,promoter activity interaction Z-score,[6]; [17],0.135 ± 0.0049
same,promoter activity interaction Z-score,[6]; [18],-0.469 ± 0.47
same,promoter activity interaction Z-score,[6]; [19],0.108 ± 0.33
same,promoter activity interaction Z-score,[6]; [20],-0.417 ± 0.57
same,promoter activity interaction Z-score,[6]; [21],-0.517
same,promoter activity interaction Z-score,[7]; [8],-0.508 ± 0.048
same,promoter activity interaction Z-score,[7]; [9],-0.536 ± 0.12
same,promoter activity interaction Z-score,[7]; [10],0.211 ± 0.004
same,promoter activity interaction Z-score,[7]; [11],0.982 ± 0.44
same,promoter activity interaction Z-score,[7]; [12],-0.675 ± 0.32
same,promoter activity interaction Z-score,[7]; [13],0.378 ± 0.075
same,promoter activity interaction Z-score,[7]; [14],-0.935 ± 0.56
same,promoter activity interaction Z-score,[7]; [15],0.791 ± 0.7
same,promoter activity interaction Z-score,[7]; [16],-0.155 ± 0.13
same,promoter activity interaction Z-score,[7]; [17],-1.61 ± 0.11
same,promoter activity interaction Z-score,[7]; [18],-0.925 ± 0.63
same,promoter activity interaction Z-score,[7]; [19],-0.699 ± 0.78
same,promoter activity interaction Z-score,[7]; [20],-0.255 ± 0.42
same,promoter activity interaction Z-score,[7]; [21],-0.469 ± 0.66
